High-throughput results: PubChem, National Center for Advancing Translational Sciences (NCATS)
The list is not random: actives were taken first. Their share in the collection is about 3.1%.
TrxR1 inh-1: rat TrxR1 inhibition; O89049; Potency, µM (top dose mostly 114 µM), for the others: at the top dose activity change, negative = inhibition, usual class: inhibitors; recombinant rTrxR1, NADPH fluorescence consumption, selenite substrate; hit rate 1% among 390,000; AID 588453; also: potency is read from the fitted curve at half-maximal effect; % is scaled to controls: 0 for no effect and ±100 for the full control effect; nearly all actives have a fitted effect of over 65% in size
Target sequence (O89049 whole entry, looked up): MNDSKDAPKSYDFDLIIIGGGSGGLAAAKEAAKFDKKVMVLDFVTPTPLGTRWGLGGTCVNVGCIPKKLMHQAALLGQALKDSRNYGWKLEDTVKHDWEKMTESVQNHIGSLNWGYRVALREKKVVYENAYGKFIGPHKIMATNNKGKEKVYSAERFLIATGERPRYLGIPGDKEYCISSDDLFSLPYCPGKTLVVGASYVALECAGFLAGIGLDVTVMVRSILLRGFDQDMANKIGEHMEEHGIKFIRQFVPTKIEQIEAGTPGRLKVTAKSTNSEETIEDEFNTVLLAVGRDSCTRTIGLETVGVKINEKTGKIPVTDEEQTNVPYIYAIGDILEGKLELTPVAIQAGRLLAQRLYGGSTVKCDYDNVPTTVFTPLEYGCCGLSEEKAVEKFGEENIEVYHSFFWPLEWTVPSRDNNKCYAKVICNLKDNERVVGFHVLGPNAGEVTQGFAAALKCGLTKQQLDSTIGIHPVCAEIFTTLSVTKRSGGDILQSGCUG
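Rat TrxR1 (90 nM in the dispensed reagent) was pre-reduced with 400 uM NADPH for 5 min at room temperature, then incubated with compound for 15 min. After 400 uM selenite was added, NADPH fluorescence (Ex 340/Em 450 nm) was followed for 8 min.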
A549 viability: A549 cytotoxicity, counter-screen for Nrf2 inhibitors | A549 ARE-Fluc cells, CellTiter-Fluor viability, 18-24 h | Potency, µM (highest dose often 46 µM), without a hit: top-dose activity change, negative = cytotoxicity, actives largely listed as inhibitors | hit rate 0.16% among 390,000 | AID 504648; also: potency is read from the fitted curve at half-maximal effect; % is scaled to controls: 0 for no effect and ±100 for the full control effect
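Cytotoxicity counterscreen: CellTiter-Fluor fluorescence was measured in A549 ARE_Fluc cells after 18-24 h of compound exposure in a concentration series. The subsequent BugLite luminescent read reports ARE-luciferase activity.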
IDH1 R132H inh: blocks human mutant IDH1 R132H enzyme; O75874; IDH1-R132H enzyme, NADPH consumption, diaphorase/resazurin fluorescence; Potency, µM (series often up to 76.6 µM), for the others: top-dose activity change, negative = inhibition, actives largely listed as inhibitors; hit rate 0.093% among 390,000; also: potency is read from the fitted curve at half-maximal effect; % is scaled to controls: 0 for no effect and ±100 for the full control effect; nearly all actives have a fitted effect of over 65% in size
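IDH1-R132H (0.5 ug/mL dispensed) in pH 7.5 Tris buffer was preincubated 30 min with compound, then given a substrate mix of 0.016 mM NADPH and 2 mM alpha-KG for 80 min at room temperature; remaining NADPH was read by diaphorase/resazurin fluorescence.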
Nrf2 block: Nrf2 pathway inhibition; Potency, µM (series often up to 46 µM), for the others: at the highest dose activity change, negative = inhibition, usual class: inhibitors; AID 504444; A549 ARE-Fluc reporter, luciferase luminescence, 18-24 h; hit rate 2.1% among 360,000; also: potency is read from the fitted curve at half-maximal effect; % is scaled to controls: 0 for no effect and ±100 for the full control effect; nearly all actives have a fitted effect of over 60% in size
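Concentration-response testing used A549 ARE_Fluc cells at 5000 cells/well. Following an 18-24 h compound incubation, viability was read by fluorescence (Ex 405/Em 525) and luciferase output by luminescence.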
Mito fusion yeast: inhibitors of mitochondrial division or activators of mitochondrial fusion. hit rate 0.23% among 320,000. Potency, µM (series often up to 46.1 µM), for inactives: at the highest dose growth rescue (activation), hits mostly activators. S. cerevisiae fusion-defective mutant growth rescue, CellTiterGlo 48 h; also: potency is read from the fitted curve at half-maximal effect; % of control where 0% means no effect; nearly all actives have a fitted effect of over 45% in size
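Luminescent cell viability in 1536-well qHTS format served as the measure of rescued growth in ts fusion-mutant S. cerevisiae cultured on non-fermentable YPEG for 48 hours at 37C.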
TrxR1 substrate: is turned over as a substrate by rat TrxR1 | O89049 | purified TrxR1 substrate turnover, NADPH consumption readout | Potency, µM (doses to about 114 µM), without a hit: at the highest dose activity change, negative = substrate turnover | hit rate 0.01% among 390,000 | AID 588456; also: potency is read from the fitted curve at half-maximal effect; % is scaled to controls: 0 for no effect and ±100 for the full control effect; nearly all actives have a fitted effect of over 50% in size
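Rat TrxR1, dispensed at 90 nM, was prereduced with 400 uM NADPH (final) for 5 min at ~22 deg C, then incubated with compound 15 min before 400 uM selenite. A first-read NADPH fluorescence drop versus no-compound background flagged substrates.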
GR counterassay: inhibits human glutathione reductase in TrxR1 counterassay; activity change, negative = inhibition, % at 57.1 µM; purified GR, DTNB reduction absorbance 405 nm kinetic; shares compounds with TrxR1 inh-1; 55 tested, under 10 active
TrxR1 inh-2: blocks rat thioredoxin reductase 1 in hit validation; shares compounds with TrxR1 inh-1; recombinant TrxR1, NADPH fluorescence consumption, selenite substrate; Potency, µM, most hits filed as inhibitors; hit rate 50% among 55
TrxR1 insulin MOA: inhibits TrxR1-driven insulin reduction; Potency, µM; hit rate 20% among 55; shares compounds with TrxR1 inh-1; TrxR1 Trx-coupled insulin reduction, NADPH absorbance 340 nm; AID 652037;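 active = compounds with a measured potency under 100 micromolar; inconclusive = filed, but no rule given; inactive = potency at or above that, or unmeasurable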
TrxR1 inh-3: rat thioredoxin reductase 1 inhibition, DTNB assay; shares compounds with TrxR1 inh-1; purified TrxR1, DTNB reduction, A412; Potency, µM; hit rate 90% among 55;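 active = a half-inhibiting concentration could be measured and was below 100 µM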
Starred values were filed as active, the others as inactive; i = inactive; ? = inconclusive; / = no result shown; [ ] = remark or other dose. Unless noted, calls follow the shape of the dose curve; as a rule, active = well fitted curve in the direction sought with a large enough effect; inconclusive = small, poorly fitted or top-dose-only effect, or another doubt; inactive = no such curve, though single readings can be large; an effect the other way counts as inactive or inconclusive.

SMILES | TrxR1 inh-1 | A549 viability | IDH1 R132H inh | Nrf2 block | Mito fusion yeast | TrxR1 substrate | GR counterassay | TrxR1 inh-2 | TrxR1 insulin MOA | TrxR1 inh-3
CCCc1cc(F)c(S(=O)(=O)N2CCN(S(=O)(=O)c3ccc4c(c3)OCCO4)CC2)cc1F | / | 1% | / | 13% | / | / | / | / | / | /
Cc1ccccc1NC(=S)NC(=O)CCc1ccccc1 | 13µM* | -1% | 3% | 2% | 0% | 2% | 1 | 3* | i | 36µM*
O=[N+]([O-])c1ccc(/C=C/c2ccnc3ccccc23)cc1 | ? | / | / | / | / | -13% | / | / | / | /
Cc1c(C)n(Cc2ccc(F)cc2)c2ccc(C(=O)Nc3ccc(Cl)cc3)cc12 | 30%[57.1 µM] | -4% | 8% | -9% | / | 5%[57.1 µM] | / | / | / | /
COC(=O)c1ccc(C2c3c(oc4ccccc4c3=O)C(=O)N2CCCN2CCOCC2)cc1 (stereo unspecified) | 10µM* | -1% | 8% | -3% | -1% | 7%[57.1 µM] | -8 | ? | i | 1.2µM*
Cc1ccc(S(=O)(=O)C2CS(=O)(=O)CC2O)cc1 (stereo unspecified) | 14% | 4% | 2% | ? | -2% | 9% | / | / | / | /
O=C(c1ccccc1)[C@@H]1[C@@H]2C(=O)N(c3ccc(F)cc3)C(=O)[C@@H]2C2CCCN21 (stereo partly specified) | 50µM* | 19% | -5% | 4% | -5% | -3% | 3 | ? | i | 7.4µM*
COc1ccc(N(C(=O)c2ccncc2)S(=O)(=O)c2cccc([N+](=O)[O-])c2)cc1 | 50µM* | 3% | -4% | 7% | -3% | -3% | -7 | 9.5* | i | 9.2µM*
Cc1ccc2cc(CN(C(=O)c3cccc(Cl)c3)c3ccccc3)c(=O)[nH]c2c1 | 16% | -14% | -1% | ? | / | 4% | / | / | / | /
CCCc1ccc(/C=C2\C(=O)c3ccccc3C(O)=C2C(=O)OCC)cc1 | / | / | / | / | -1% | / | / | / | / | /
CCOC(=O)c1c(C)oc2c1c(CN1CCN(CCO)CC1)c(O)c1ccccc12 | 1.1µM* | 1% | 17% | 12% | 5% | 6%[57.1 µM] | -21 | 0.3* | i | 0.77µM*
Cc1c(NC2=C(Cl)C(=O)N(c3ccccc3)C2=O)c(=O)n(-c2ccccc2)n1C | 3.2µM* | -8% | 9% | 7% | -1% | 1% | -18 | 2.7* | i | i
CCOC(=O)c1c(C)oc2c1c(CN1CCN(C(=O)OCC)CC1)c(O)c1ccccc12 | 1.6µM* | 4% | 8% | 10% | 19% | 4% | -23 | ? | i | 0.33µM*
COc1ccc(C2Nc3ccccc3C(=O)N2Cc2ccccc2)cc1OCc1ccc(NC(C)=O)cc1 (stereo unspecified) | / | 6% | / | 0% | / | / | / | / | / | /
O=C1CCC[C@@H]2C[C@@]3(C[C@@H]4CCN1[C@H]24)Nc1cc([N+](=O)[O-])ccc1NC3=NCc1ccccc1 | -16% | / | / | / | / | -17% | / | / | / | /
